Source: ChEMBL document CHEMBL2218924, “A broad activity screen in support of a chemogenomic map for kinase signalling research and drug discovery” (Biochem J, 2013)

Key:
[1] = biological target: T1, Dual specificity mitogen-activated protein kinase kinase 6 (Homo sapiens) (UniProt P52564); details: at 1 µM
T1 sequence (whole entry): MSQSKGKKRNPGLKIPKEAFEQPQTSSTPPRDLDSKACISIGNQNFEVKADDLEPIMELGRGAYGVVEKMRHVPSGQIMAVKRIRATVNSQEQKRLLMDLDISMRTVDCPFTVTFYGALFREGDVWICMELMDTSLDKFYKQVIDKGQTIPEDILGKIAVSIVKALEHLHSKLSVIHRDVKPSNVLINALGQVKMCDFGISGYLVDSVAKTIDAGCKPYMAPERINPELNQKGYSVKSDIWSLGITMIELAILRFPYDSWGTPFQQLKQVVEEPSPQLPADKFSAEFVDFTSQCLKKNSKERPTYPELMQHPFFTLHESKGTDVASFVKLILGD

[2] = biological target: T2, Dual specificity mitogen-activated protein kinase kinase 7 (Homo sapiens) (UniProt O14733); details: at 1 µM
T2 sequence (whole entry): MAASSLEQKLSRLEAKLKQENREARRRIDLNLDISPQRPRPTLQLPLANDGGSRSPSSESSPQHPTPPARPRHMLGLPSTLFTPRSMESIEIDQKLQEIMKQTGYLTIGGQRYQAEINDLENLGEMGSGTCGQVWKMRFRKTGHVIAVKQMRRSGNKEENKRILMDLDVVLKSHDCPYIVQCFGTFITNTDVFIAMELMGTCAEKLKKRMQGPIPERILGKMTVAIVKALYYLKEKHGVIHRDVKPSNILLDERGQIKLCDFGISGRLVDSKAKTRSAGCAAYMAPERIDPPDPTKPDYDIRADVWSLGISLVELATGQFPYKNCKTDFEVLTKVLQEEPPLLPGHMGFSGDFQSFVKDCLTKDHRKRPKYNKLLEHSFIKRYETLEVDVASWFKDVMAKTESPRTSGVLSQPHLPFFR

[3] = biological target: T2, Dual specificity mitogen-activated protein kinase kinase 7 (Homo sapiens); details: at 10 µM
[4] = biological target: Myosin light chain kinase, smooth muscle (Homo sapiens) (UniProt Q15746); details: at 1 µM
[5] = biological target: Myosin light chain kinase, smooth muscle (Homo sapiens) (UniProt Q15746); details: at 10 µM
[6] = biological target: Mitogen-activated protein kinase kinase kinase 9 (Homo sapiens) (UniProt P80192); details: at 1 µM
Sequence of Mitogen-activated protein kinase kinase kinase 9 (Homo sapiens) (P80192 whole entry, looked up): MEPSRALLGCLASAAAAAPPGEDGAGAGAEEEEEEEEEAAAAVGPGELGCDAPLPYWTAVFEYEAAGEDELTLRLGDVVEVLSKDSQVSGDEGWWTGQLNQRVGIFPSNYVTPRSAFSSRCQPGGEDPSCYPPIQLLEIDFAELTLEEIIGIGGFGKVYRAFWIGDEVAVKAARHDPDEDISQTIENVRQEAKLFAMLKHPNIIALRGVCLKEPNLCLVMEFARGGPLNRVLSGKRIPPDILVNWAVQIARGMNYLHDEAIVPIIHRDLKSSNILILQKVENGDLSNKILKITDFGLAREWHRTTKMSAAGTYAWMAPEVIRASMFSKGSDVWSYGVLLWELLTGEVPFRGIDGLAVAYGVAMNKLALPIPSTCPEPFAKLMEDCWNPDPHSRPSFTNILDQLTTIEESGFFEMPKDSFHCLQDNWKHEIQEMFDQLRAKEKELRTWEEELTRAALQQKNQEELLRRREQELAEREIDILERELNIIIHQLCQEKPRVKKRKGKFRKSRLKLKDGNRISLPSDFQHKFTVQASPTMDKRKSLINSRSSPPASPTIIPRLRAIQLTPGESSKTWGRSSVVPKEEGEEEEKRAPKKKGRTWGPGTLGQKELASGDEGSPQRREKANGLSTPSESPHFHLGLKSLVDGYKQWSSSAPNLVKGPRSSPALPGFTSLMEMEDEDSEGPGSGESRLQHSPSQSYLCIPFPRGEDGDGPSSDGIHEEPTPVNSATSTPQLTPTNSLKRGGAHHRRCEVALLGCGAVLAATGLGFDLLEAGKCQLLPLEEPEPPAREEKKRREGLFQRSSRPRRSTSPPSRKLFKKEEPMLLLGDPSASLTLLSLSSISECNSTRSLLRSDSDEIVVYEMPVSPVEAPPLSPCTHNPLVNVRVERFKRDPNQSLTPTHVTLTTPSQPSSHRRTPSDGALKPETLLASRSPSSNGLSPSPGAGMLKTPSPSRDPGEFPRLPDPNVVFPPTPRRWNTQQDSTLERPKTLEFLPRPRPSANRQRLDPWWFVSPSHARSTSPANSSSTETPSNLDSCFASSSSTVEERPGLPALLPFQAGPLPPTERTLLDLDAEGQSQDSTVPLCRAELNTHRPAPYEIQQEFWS

[7] = biological target: Mitogen-activated protein kinase kinase kinase 9 (Homo sapiens) (UniProt P80192); details: at 10 µM
[8] = biological target: Serine/threonine-protein kinase MRCK alpha (Homo sapiens) (UniProt Q5VT25); details: at 10 µM
Sequence of Serine/threonine-protein kinase MRCK alpha (Homo sapiens) (Q5VT25 whole entry): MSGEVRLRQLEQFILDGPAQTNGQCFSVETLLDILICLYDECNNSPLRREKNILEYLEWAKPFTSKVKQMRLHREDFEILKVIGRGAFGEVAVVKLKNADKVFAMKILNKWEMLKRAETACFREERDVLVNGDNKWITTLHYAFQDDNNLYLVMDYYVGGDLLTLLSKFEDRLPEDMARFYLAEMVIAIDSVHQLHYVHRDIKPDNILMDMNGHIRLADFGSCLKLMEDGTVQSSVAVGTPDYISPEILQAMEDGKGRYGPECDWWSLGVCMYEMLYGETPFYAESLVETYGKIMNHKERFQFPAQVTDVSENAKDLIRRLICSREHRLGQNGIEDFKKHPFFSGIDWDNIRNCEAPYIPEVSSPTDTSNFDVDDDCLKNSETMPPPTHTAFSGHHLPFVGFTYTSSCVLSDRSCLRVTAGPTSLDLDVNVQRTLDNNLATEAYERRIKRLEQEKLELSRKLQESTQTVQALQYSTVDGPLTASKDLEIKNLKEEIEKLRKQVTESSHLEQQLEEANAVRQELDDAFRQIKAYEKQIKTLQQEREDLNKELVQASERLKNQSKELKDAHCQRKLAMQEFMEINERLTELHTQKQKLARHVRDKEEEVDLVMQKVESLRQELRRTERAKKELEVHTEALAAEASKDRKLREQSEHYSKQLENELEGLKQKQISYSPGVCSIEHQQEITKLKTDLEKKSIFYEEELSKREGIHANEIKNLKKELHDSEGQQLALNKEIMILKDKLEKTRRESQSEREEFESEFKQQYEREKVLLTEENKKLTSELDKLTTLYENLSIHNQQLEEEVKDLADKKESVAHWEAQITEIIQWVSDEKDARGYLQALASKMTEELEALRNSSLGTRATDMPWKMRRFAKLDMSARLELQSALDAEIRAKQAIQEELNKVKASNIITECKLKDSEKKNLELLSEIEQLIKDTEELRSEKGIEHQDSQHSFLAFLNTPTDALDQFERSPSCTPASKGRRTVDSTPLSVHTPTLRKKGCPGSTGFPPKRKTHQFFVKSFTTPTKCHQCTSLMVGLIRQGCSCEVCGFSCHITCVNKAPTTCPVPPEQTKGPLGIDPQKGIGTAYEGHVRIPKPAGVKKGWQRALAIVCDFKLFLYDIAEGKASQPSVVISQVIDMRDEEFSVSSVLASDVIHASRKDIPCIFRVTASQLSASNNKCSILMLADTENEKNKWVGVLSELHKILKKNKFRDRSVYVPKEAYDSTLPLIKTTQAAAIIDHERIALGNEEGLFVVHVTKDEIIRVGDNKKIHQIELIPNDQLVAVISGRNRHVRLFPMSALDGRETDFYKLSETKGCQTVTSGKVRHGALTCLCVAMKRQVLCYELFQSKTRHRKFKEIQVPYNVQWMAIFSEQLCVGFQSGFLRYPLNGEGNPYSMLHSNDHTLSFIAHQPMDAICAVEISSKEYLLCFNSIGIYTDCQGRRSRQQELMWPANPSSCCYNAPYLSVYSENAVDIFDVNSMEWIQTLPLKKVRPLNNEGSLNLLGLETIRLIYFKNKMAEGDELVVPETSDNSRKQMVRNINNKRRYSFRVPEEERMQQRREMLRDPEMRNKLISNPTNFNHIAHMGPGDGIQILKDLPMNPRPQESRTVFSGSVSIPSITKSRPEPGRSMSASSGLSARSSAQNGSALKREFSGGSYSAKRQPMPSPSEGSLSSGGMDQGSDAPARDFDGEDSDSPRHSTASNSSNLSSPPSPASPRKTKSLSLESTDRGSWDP

[9] = biological target: Serine/threonine-protein kinase MRCK beta (Homo sapiens) (UniProt Q9Y5S2); details: at 1 µM
[10] = biological target: Serine/threonine-protein kinase MRCK beta (Homo sapiens) (UniProt Q9Y5S2); details: at 10 µM
[11] = biological target: Ribosomal protein S6 kinase alpha-4 (Homo sapiens) (UniProt O75676); details: at 1 µM
Sequence of Ribosomal protein S6 kinase alpha-4 (Homo sapiens) (O75676 whole entry, looked up): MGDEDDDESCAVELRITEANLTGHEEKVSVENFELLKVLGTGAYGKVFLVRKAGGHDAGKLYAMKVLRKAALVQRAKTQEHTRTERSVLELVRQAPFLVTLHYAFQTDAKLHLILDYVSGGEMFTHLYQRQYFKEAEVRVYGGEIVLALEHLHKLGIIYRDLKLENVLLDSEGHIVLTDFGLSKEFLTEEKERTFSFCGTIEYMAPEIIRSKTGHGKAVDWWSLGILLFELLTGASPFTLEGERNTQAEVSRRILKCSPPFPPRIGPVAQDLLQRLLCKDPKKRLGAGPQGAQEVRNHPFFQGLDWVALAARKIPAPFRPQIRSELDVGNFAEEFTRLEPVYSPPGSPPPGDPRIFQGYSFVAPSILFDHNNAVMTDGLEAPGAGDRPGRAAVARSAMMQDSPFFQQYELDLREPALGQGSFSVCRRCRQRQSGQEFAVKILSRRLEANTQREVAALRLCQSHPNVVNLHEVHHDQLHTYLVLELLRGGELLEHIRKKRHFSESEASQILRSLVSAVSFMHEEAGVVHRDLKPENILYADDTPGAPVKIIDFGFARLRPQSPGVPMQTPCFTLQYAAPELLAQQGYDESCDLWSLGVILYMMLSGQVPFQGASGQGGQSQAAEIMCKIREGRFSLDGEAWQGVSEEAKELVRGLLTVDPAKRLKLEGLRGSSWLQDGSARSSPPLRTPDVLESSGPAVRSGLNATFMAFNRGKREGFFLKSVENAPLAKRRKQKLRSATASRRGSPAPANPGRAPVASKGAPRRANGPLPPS

[12] = biological target: Ribosomal protein S6 kinase alpha-4 (Homo sapiens) (UniProt O75676); details: at 10 µM
[13] = biological target: T3, Serine/threonine-protein kinase 4 (Homo sapiens) (UniProt Q13043); details: at 1 µM
T3 sequence (whole entry): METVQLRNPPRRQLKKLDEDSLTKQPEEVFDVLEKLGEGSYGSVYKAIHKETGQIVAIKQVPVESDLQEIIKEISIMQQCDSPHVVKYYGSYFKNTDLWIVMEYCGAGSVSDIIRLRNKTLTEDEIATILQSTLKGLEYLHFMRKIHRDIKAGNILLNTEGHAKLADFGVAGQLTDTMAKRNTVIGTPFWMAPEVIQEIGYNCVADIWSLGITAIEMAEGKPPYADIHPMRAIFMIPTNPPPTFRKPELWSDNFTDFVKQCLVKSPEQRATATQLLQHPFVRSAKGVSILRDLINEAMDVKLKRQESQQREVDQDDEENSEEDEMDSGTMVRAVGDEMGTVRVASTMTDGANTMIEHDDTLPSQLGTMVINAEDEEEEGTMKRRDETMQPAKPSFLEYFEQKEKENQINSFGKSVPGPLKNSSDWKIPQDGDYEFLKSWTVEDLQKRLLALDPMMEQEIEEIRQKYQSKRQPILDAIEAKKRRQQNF

[14] = biological target: T3, Serine/threonine-protein kinase 4 (Homo sapiens); details: at 10 µM
[15] = biological target: Ribosomal protein S6 kinase alpha-5 (Homo sapiens) (UniProt O75582); details: at 1 µM
Sequence of Ribosomal protein S6 kinase alpha-5 (Homo sapiens) (O75582 whole entry, looked up): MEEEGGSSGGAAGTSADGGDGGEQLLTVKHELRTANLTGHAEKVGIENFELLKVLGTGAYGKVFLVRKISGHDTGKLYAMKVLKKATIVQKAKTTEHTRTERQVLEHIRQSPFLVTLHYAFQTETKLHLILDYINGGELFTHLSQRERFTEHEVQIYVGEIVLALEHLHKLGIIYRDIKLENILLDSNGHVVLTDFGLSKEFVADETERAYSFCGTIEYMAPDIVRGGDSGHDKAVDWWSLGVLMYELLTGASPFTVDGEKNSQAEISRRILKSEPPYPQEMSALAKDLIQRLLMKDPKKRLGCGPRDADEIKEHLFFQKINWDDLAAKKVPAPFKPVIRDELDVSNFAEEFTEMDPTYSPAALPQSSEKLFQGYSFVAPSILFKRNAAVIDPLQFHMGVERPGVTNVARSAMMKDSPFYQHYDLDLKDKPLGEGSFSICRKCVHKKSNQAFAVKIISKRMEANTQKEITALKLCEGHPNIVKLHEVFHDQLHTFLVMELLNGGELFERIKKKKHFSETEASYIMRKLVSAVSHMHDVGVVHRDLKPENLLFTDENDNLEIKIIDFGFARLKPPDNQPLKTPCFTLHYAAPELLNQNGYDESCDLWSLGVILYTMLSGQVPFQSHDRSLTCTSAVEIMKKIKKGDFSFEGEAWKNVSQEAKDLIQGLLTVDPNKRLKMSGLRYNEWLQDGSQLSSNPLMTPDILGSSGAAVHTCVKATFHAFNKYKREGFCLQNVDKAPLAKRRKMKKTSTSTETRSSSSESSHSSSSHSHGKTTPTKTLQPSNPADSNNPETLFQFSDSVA

[16] = biological target: Ribosomal protein S6 kinase alpha-5 (Homo sapiens) (UniProt O75582); details: at 10 µM
[17] = biological target: SRSF protein kinase 3 (Homo sapiens) (UniProt Q9UPE1); details: at 10 µM
Sequence of SRSF protein kinase 3 (Homo sapiens) (Q9UPE1 whole entry): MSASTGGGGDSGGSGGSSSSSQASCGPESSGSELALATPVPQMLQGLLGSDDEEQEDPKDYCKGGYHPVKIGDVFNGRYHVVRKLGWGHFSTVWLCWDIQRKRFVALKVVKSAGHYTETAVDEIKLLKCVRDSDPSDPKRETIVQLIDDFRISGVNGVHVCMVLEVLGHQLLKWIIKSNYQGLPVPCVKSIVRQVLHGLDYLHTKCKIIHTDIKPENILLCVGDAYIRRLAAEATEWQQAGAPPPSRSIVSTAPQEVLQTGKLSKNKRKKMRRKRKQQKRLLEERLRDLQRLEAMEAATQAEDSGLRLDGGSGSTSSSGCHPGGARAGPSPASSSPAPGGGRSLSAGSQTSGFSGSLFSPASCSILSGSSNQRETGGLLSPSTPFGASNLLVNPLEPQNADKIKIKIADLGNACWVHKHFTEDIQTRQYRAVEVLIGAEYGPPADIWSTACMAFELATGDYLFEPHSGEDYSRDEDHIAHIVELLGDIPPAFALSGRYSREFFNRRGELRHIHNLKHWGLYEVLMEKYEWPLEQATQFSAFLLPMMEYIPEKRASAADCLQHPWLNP

[18] = biological target: SRSF protein kinase 3 (Homo sapiens) (UniProt Q9UPE1); details: at 1 µM
[19] = biological target: T1, Dual specificity mitogen-activated protein kinase kinase 6 (Homo sapiens); details: at 10 µM
[20] = biological target: Serine/threonine-protein kinase MRCK alpha (Homo sapiens) (UniProt Q5VT25); details: at 1 µM

Structure (SMILES) | residual activity [1] | residual activity [2] | residual activity [3] | residual activity [4] | residual activity [5] | residual activity [6] | residual activity [7] | residual activity [8] | residual activity [9] | residual activity [10] | residual activity [11] | residual activity [12] | residual activity [13] | residual activity [14] | residual activity [15] | residual activity [16] | residual activity [17] | residual activity [18] | residual activity [19] | residual activity [20]
O=C(c1cc2cc(O)ccc2[nH]1)c1cc2cc(O)ccc2[nH]1 | 112% | 113% | 63% | 70% | 35% | 16% | 4% | 78% | 77% | 82% | 67% | 27% | 39% | 14% | – | – | – | – | – | –
O=C1NC(=O)C(c2c[nH]c3ccccc23)=C1c1c[nH]c2ccccc12 | – | 126% | 117% | 61% | 15% | 43% | 8% | – | – | – | 49% | 6% | 41% | 7% | 73% | 19% | 35% | – | – | –
O=C1Nc2ccccc2/C1=C\c1c(Cl)[nH]c2ccccc12 | – | – | 77% | – | 11% | – | 62% | – | – | – | – | 59% | 51% | 63% | 100% | 71% | – | – | – | –
CN(C)S(=O)(=O)c1ccc2c(c1)/C(=C/c1cc3c([nH]1)CCCC3)C(=O)N2 | 91% | 82% | 95% | – | 88% | 84% | 64% | – | – | – | – | 94% | 23% | 2% | 115% | 125% | 77% | 98% | – | –
CCOc1nc(NC(=O)Cc2cc(OC)ccc2OC)cc(N)c1C#N | – | 11% | 4% | – | 78% | – | – | – | – | – | – | – | 80% | – | – | – | – | – | 62% | –
O=c1cc(N2CCOCC2)oc2c(-c3ccccc3)cccc12 | 72% | – | 76% | – | – | – | – | – | – | 65% | – | – | – | – | – | – | – | – | – | –
NC(=O)c1cccc(-c2cc(Nc3ccc(OC(F)(F)F)cc3)ncn2)c1 | 144% | – | – | 88% | – | 95% | 87% | 145% | – | – | – | – | – | – | – | – | – | – | 95% | –
COc1cc2ncnc(Nc3cccc(Cl)c3)c2cc1OC | 47% | – | – | 64% | 28% | 76% | 21% | 111% | 102% | 104% | – | – | – | 74% | 103% | 102% | 22% | 104% | 26% | 107%
COc1ccc2c(c1)c(C1=C(c3c[nH]c4ccccc34)C(=O)NC1=O)cn2CCCN(C)C | 110% | – | 104% | 51% | 15% | 63% | 15% | 80% | 80% | 41% | 39% | 5% | 64% | 25% | 37% | 4% | 52% | – | – | 74%
O=C1NC(=O)C(c2cn(CCCn3ccnc3)c3ccccc23)=C1Nc1ccccc1 | – | 102% | 121% | 53% | 23% | 16% | 5% | – | – | 41% | 22% | 4% | 41% | 13% | 39% | 6% | 67% | 100% | – | –
CCCCc1c(-c2ccc(OC)cc2)[nH]c2nccnc12 | 128% | – | – | 104% | 83% | 16% | 19% | 88% | 103% | – | – | – | 71% | 40% | 111% | 117% | 87% | 102% | 80% | –
CCOC(=O)c1c(C)[nH]c(/C=C2\C(=O)Nc3ccccc32)c1C | 85% | 84% | 85% | 90% | 78% | 43% | 39% | – | 91% | 83% | 87% | 91% | – | – | – | 97% | 90% | 95% | – | –
CC(C)N(CCC(=O)c1ccc2ccccc2c1)Cc1ccccc1 | – | – | 38% | 81% | 83% | 86% | – | – | 82% | 77% | – | – | 87% | 84% | 126% | 123% | 85% | – | – | –
O=S(=O)(NCCNC/C=C/c1ccc(Br)cc1)c1cccc2cnccc12 | – | – | – | – | 63% | – | 74% | – | – | 66% | 9% | 2% | – | – | 19% | 3% | – | – | 69% | –
COc1cc2nccc(Oc3ccc(NC(=O)Nc4cc(C)on4)c(Cl)c3)c2cc1OC | 49% | – | – | 66% | 61% | – | 61% | 102% | – | – | – | – | – | 56% | 107% | 80% | – | – | 21% | –
CCCC(=O)Oc1ccc2[nH]c(C(=O)c3cc4ccccc4[nH]3)cc2c1 | 99% | 104% | 81% | 90% | 97% | 80% | 88% | 102% | 92% | 79% | 94% | 99% | 94% | 103% | – | 103% | 88% | – | – | 102%
CC(C)c1nn(-c2c(Cl)cccc2Cl)c2nc(Cc3ccc(OCCO)cc3)[nH]c(=O)c12 | – | 84% | 77% | 105% | 99% | 86% | 48% | 102% | 97% | 83% | 94% | 84% | 80% | 68% | 128% | 91% | 76% | 87% | 90% | 106%
